Measurements published in PubChem BioAssay (NCI).
The panel holds about 83,000 compounds, 20% with a hit somewhere; the sample as a whole holds those more often.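 Each cell line was grown in a 96-well plate and treated with one concentration of compound for 48 hours. Values below 10 were considered active.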 Unmarked numbers belong to inactive results. The source made the active and inactive calls.

Legend:
Test in all cases: NCI-60 one-dose screen, 48 h (100 = growth as untreated, 0 = no growth, -100 = all killed)
Settings in all cases: 10 µM unless noted
SR leukemia = tested on: SR leukemia
RPMI-8226 leukemia = tested on: RPMI-8226 leukemia
OVCAR-8 ovarian = tested on: OVCAR-8 ovarian
OVCAR-5 ovarian = tested on: OVCAR-5 ovarian
OVCAR-4 ovarian = tested on: OVCAR-4 ovarian
SK-OV-3 ovarian = tested on: SK-OV-3 ovarian
IGROV1 ovarian = tested on: IGROV1 ovarian
OVCAR-3 ovarian = tested on: OVCAR-3 ovarian
HS 578T breast = tested on: HS 578T breast
NCI/ADR-RES ovarian = tested on: NCI/ADR-RES ovarian
T-47D breast = tested on: T-47D breast
BT-549 breast = tested on: BT-549 breast
MDA-MB-435 melanoma = tested on: MDA-MB-435 melanoma
SW-620 colon = tested on: SW-620 colon
MCF7 breast = tested on: MCF7 breast
HCC-2998 colon = tested on: HCC-2998 colon
HCT-116 colon = tested on: HCT-116 colon
KM12 colon = tested on: KM12 colon

Compound	growth (SR leukemia)	growth (RPMI-8226 leukemia)	growth (OVCAR-8 ovarian)	growth (OVCAR-5 ovarian)	growth (OVCAR-4 ovarian)	growth (SK-OV-3 ovarian)	growth (IGROV1 ovarian)	growth (OVCAR-3 ovarian)	growth (HS 578T breast)	growth (NCI/ADR-RES ovarian)	growth (T-47D breast)	growth (BT-549 breast)	growth (MDA-MB-435 melanoma)	growth (SW-620 colon)	growth (MCF7 breast)	growth (HCC-2998 colon)	growth (HCT-116 colon)	growth (KM12 colon)
CC(C)CSc1nc(-c2ccc(F)cc2)c(C#N)c(N2CCCCC2)n1	84.3%	102%	94%	90.5%	97.1%	99.6%	104%	93%	99.4%	88.7%	91.2%	88.9%	98.6%	97.8%	83%	104%	–	–
CCCC(=O)NNc1[nH]c(-c2ccc(OC)cc2)cc1C(=O)OCC	106%	98.4%	110%	95.7%	117%	113%	18.1%	90%	97.7%	106%	63.9%	99.4%	95.2%	95.5%	104%	75.2%	–	–
COc1ccc(-n2nnnc2-c2cn[nH]c2C(F)(F)F)cc1	73.4%	92.1%	95.5%	108%	79.1%	103%	-28.4% (active)	104%	101%	129%	77.8%	85.5%	98.1%	94.6%	111%	78.9%	97%	101%
Nc1ccc(S(=O)(=O)c2ccc(NO)cc2)cc1	129%	106%	95.6%	80.4%	88.6%	94.2%	1.89% (active)	131%	97%	90.3%	96.9%	80%	97.3%	104%	95.1%	92.6%	98.9%	116%
CCOC(=O)/C(C#N)=C(/CC)OCC	85.6%	103%	98.8%	106%	106%	105%	105%	104%	115%	112%	100%	95.2%	105%	102%	94.9%	113%	–	97.7%
CC(=O)Nc1nc(C)c(C(=O)N/N=C/c2cccs2)s1	81.4%	61.9%	112%	99%	112%	87.7%	-4.95% (active)	121%	85.5%	99.2%	67.8%	120%	111%	94.2%	75.7%	114%	–	116%
O=C1NCCN1/N=C/c1c(Cl)nc2n1CCS2	59.4%	63.7%	115%	102%	113%	111%	84%	106%	139%	114%	119%	97.7%	112%	103%	106%	111%	93.5%	101%
COc1ccc2nc3cc(Cl)ccc3c(NCCCNC(C)=O)c2c1	21%	37.2%	26.8%	39.1%	49.2%	49.7%	36.2%	45.8%	60.4%	41.4%	38.1%	88.7%	41.3%	27%	15.8%	50.3%	–	30.7%
OCC(O)C(O)CC1SCCS1 (stereo not given)	103%	122%	96.3%	106%	112%	103%	107%	101%	106%	102%	97.1%	102%	105%	99.7%	103%	108%	104%	103%
